Screening data: PubChem, several laboratories
VHR inh abs – DUSP3 (human) phosphatase inhibition | recombinant VHR phosphatase, pNPP absorbance | inhibition, % at 13.3 µM | 290,000 compounds, 0.52% hits | AID 1654 | P51452; in the data active means inhibition above about 50%
Target sequence (P51452 whole entry, looked up): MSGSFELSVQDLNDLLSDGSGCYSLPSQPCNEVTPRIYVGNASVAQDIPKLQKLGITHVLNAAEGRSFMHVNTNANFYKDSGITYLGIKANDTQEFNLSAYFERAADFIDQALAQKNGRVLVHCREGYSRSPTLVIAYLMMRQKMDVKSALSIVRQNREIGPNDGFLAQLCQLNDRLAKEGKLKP
SARS 3CLpro inh – SARS-CoV 3CLpro protease inhibition; P0C6X7; recombinant SARS-CoV 3CLpro, quenched FRET peptide cleavage; inhibition, % at 6 µM; 290,000 compounds, 0.14% hits; AID 1706; in the data active means inhibition above about 12%
PrPC TRFRET – cell surface PrPC inhibition, primary TR-FRET screen; P04156; 370,000 compounds, 0.43% hits; TR-FRET read-out; inhibition, % at 13.8 µM; in the data active means inhibition above about 24%; further: 0% = median of the test wells and 100% = reference compound wells
Mtb hypoxia inh – reduces hypoxia-regulated biosensor signal in M. tuberculosis; AID 1159583; 300,000 compounds, 0.1% hits; M. tuberculosis hypoxia-regulated fluorescent reporter, fluorescence; fluorescence inhibition, % (no concentration beside the values); in the data active means fluorescence inhibition mostly above about 23%, no sharp cut-off; inactive means mostly below about 17%
PrP 5UTR inh – inhibition of PrP 5' UTR reporter expression; cell-based PrP 5' UTR mRNA reporter, plate reader; inhibition, % (test concentration not listed); 340,000 compounds, 0.35% hits; AID 488862; in the data active means inhibition above about 52%; further: 0 = median of the neutral control wells
MazF activator – MazEF (E. coli) toxin RNase activation | FAM/BHQ RNA-DNA oligo cleavage fluorescence, 5 h | activation, % at 20 µM | 350,000 compounds, 0.32% hits | AID 504720; in the data active means activation above about 50%
Target sequence (P0AE70 whole entry, looked up): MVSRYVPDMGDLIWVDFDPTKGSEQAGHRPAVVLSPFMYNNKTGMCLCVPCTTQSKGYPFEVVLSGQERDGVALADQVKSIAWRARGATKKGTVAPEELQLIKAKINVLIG
PrP UTR cherry – prion 5' UTR mRNA inhibition, cherry-pick retest; shares compounds with PrP 5UTR inh; cell-based prion protein 5' UTR reporter, plate reader; inhibition, % at 2.5 µM; 1,100 compounds, 48% hits; in the data active means inhibition above about 54%; inconclusive means no clear call, values can overlap the other calls
The depositor's hits bear a star; i = inactive; ? = inconclusive; . = no result shown. Sampled rows, rich in hits. Any-hit rate of the full collection: about 1.5%.

SMILES | VHR inh abs | SARS 3CLpro inh | PrPC TRFRET | Mtb hypoxia inh | PrP 5UTR inh | MazF activator | PrP UTR cherry
CCOC(=O)/C=c1/s/c(=C/c2ccc3cc(OC)ccc3c2)c(=O)n1CC(=O)NCc1ccc2c(c1)OCO2 | . | . | -4 | 4 | -8 | -185 | .
Cc1ccc(Sc2cnc3ccccc3n2)cc1 | 24 | 6 | 22 | 9 | 88* | -7 | -83
COc1ccc(C(=O)c2cc([N+](=O)[O-])ccc2N2CCOCC2)cc1 | -4 | 6 | -11 | -2 | 83* | -7 | 80*
COc1ccc(CCn2c(=N)c(C(=O)NCc3ccco3)cc3c(=O)n4ccccc4nc32)cc1OC | . | . | -55 | -1 | -16 | -14 | .
NC(=O)c1ccc(NCCc2cccs2)cc1 | . | . | 12 | . | . | . | .
O=C(CCN1CCN(c2ccccc2)CC1)NN=Cc1ccccc1OC(F)F | . | . | . | 4 | . | . | .
COc1ccc2c(c1)C(C)=CC(C)(C)N2S(=O)(=O)c1ccc(NC(C)=O)cc1 | -15 | 3 | 9 | . | 73* | -8 | 41
COc1cccc2c1C(=O)c1c(O)c3c(c(O)c1C2=O)C[C@@](O)(C(=O)CO)C[C@@H]3O[C@H]1C[C@H](N)[C@@H](O)[C@H](C)O1 | . | . | . | . | 75* | i | 87*
O=C(NC1CCCCC1)N1CCN(c2ccccc2)CC1 | 35 | 2 | 1 | 12 | 67* | 7 | -36
Cc1ccc(S(=O)(=O)N2CCCCC2)cc1NC(=O)CSCC(=O)O | 15 | -1 | -2 | 8 | 7 | -5 | .
Cc1ccc(S(=O)(=O)NCCOCCNS(=O)(=O)c2ccc(C)cc2)cc1 | 23 | 2 | 0 | -1 | -5 | -1 | .
CCN1/C(=C/c2cc[n+](CCCS(=O)(=O)[O-])c3ccccc23)Sc2ccccc21 | 22 | -3 | -20 | 18 | -24 | -101 | .
COc1cc2c(c(OC)c1OC)-c1ccc(O)c(=O)cc1C(NC(C)=O)CC2 (stereo unspecified) | 2 | -1 | -12 | -5 | 63* | 11 | 86*
O=C(COc1cccc(C(F)(F)F)c1)NNC(=O)c1ccc(=O)[nH]c1 | . | . | 2 | 0 | 65* | 5 | 6
COC(=O)C(O)(c1ccc(N(C)C)cc1)C(F)(F)F (stereo unspecified) | 0 | 0 | -3 | 8 | 66* | -18 | 11
COc1cc(C(=O)N2CCN(c3cccc(C)c3C)CC2)cc(OC)c1OC | 26 | -4 | 20 | . | 60* | 3 | 74*
Cc1nnc(SCC(=O)Nc2cc(-c3cc(C)c(C)cc3C)nn2-c2ccccc2)s1 | -2 | 5 | -1 | 4 | 59* | -3 | -9
NC(=O)c1c(Br)n(C2OC(CO)C(O)C2O)c2ncnc(N)c12 (stereo unspecified) | . | . | 0 | . | 16 | 7 | .
Cc1[nH]c2ccccc2c1C=NNC(=O)CNc1ccc2c(c1)OCO2 | . | . | . | -1 | . | . | .
COC(=O)Cc1[nH]n(-c2nc3ccccc3s2)c(=O)c1C(C)=Nc1ccc(Cl)cc1 | 16 | 4 | -4 | 12 | 91* | 5 | 87*
CC(CC(=O)Nc1ccc(N(C)C)cc1)=NNC(=O)C(=O)NCc1ccccc1 | . | . | . | 10 | . | . | .
O=C(COc1ccccc1)NN=Cc1cc2c(cc1[N+](=O)[O-])OCO2 | . | . | . | 7 | . | . | .
Cc1cc(C)c(S(=O)(=O)Nc2ccc3c4c(cccc24)CC3)c(C)c1 | 7 | 4 | 16 | 9 | 76* | -9 | 89*
C/C=C/COC(=O)c1[nH]c2c(c1C)C(=O)CC(c1ccco1)C2 (stereo unspecified) | 16 | -8 | 8 | . | 62* | -19 | 85*
COc1cc(C=CC(=O)OCC(=O)Nc2c(C)n(C)n(-c3ccccc3)c2=O)ccc1OCC#N | . | . | . | 2 | . | . | .
SMILES | VHR inh abs | SARS 3CLpro inh | PrPC TRFRET | Mtb hypoxia inh | PrP 5UTR inh | MazF activator | PrP UTR cherry
COC(=O)c1ccc(COc2ccccc2/C=N/Nc2cccc(C(=O)O)c2)cc1 | 14 | 2 | 1 | . | 77* | -1 | -34
COc1ccc(OC)c(-c2csc(N(Cc3ccco3)C(=O)c3cccs3)n2)c1 | -8 | 3 | 5 | 7 | 1 | -14 | .
C#CCOCCOCCOCCNc1nc(N2CCN(C(=O)C(CCC(=O)O)n3cc(C(N)CO)nn3)CC2)nc(N2CCN(C(=O)C(Cc3ccc(O)cc3)n3cc(C(N)C(C)CC)nn3)CC2)n1 (stereo unspecified) | . | . | . | 0 | . | . | .
COc1ccc(Nc2nc3cc(C)ccc3cc2C#N)cc1 | 11 | -1 | 20 | -3 | -23 | 32 | .
CCOC(=O)c1ccc(OCC2NCCc3cc(OC)c(OC)cc32)cc1 (stereo unspecified) | 18 | -9 | -3 | 8 | -1 | 7 | .
CCOC(=O)c1ccc(NC(=O)c2nc[nH]c2C(=O)NC(CC(C)C)C(=O)OC(C)(C)C)cc1 (stereo unspecified) | . | . | . | -1 | . | . | .
COc1cc(SC)ccc1C(=O)Nc1ccc(Br)cn1 | 13 | 8 | -7 | -1 | 68* | -3 | 67*
COc1ccc(CC(=O)Oc2ccccc2[N+](=O)[O-])cc1 | 5 | -1 | -2 | 2 | -28 | 2 | .
O=C(/C=C/c1cc(Br)ccc1O)c1ccco1 | 4 | -2 | -8 | 18 | -16 | 5 | .
CC(C)(C)C(=O)Nc1cc2nn(-c3ccccc3)nc2cc1Cl | -13 | 2 | 5 | 2 | 86* | -3 | 73*
c1ccc(-c2cn3nc4c(nc3n2)CCCC4)cc1 | 2 | 2 | 2 | . | 67* | -412 | 37
CCC(=O)Nc1cc2nn(-c3ccc(OC)cc3)nc2cc1C | 29 | -4 | -12 | 3 | -23 | -11 | .
CCN(CC)S(=O)(=O)c1ccc(Cl)c(NC(=O)CSc2cccc[n+]2[O-])c1 | 8 | -4 | 4 | 11 | . | 4 | .
CCOc1ccc(CN2C(=O)c3ccccc3C2=O)cc1C(=O)NC1CC(C)(C)NC(C)(C)C1 | . | . | -3 | 12 | 85* | 4 | -13
COc1ccc2cc(C(N)=O)/c(=N\NC(=O)c3ccccc3)oc2c1 | . | -11 | -5 | . | 53* | -3 | 19
CCC(=O)Nc1cc2nn(-c3ccc(C)cc3)nc2cc1C | -1 | -1 | 2 | -5 | 68* | 1 | 62*
CCOC(=O)c1ccc(NC(=O)COc2ccccc2CNCCO)cc1 | 13 | -1 | -8 | 14 | 74* | 1 | 2
COc1cc(SC)ccc1C(=O)Nc1ncc(C)s1 | 8 | 5 | 3 | 5 | 74* | 7 | 69*
COC(=O)N(C)c1nc2ccccc2s1 | 2 | 0 | 3 | 11 | -40 | 1 | .
N#CC1=C2N=C(N)c3ccccc3N2C2=C(C(=O)CCC2)C1c1cccc(Cl)c1 (stereo unspecified) | -11 | 5 | -5 | . | 70* | -5 | 3
CC(=O)ON=C(N)c1ccc(-c2csnn2)cc1 | . | . | . | -8 | . | . | .
